From the supplement of paper PMC11417369
± gives the standard deviation of the averaged measurements. In all, about 25,000 sequences were measured (“ln(normalized median fluorescence intensity)”: median about 7.9, highest 2% from about 11 on). For the sample, the highest values were picked, then their nearest neighbours and some sequences at random.

tested on: PfAP2-I AP2 domain 3 (GST-tagged); experiment: gcPBM binding intensity (ln(normalized median fluorescence intensity)); higher = stronger DNA binding
How it was run: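 Using an Agilent 4 × 180k array, primer-extended double-stranded 36-bp intergenic genomic probes and negative controls were exposed for 1 h to GST-fused P. falciparum DNA-binding domains expressed in E. coli. Binding was carried out in 1× PBS with 1% milk, 0.2 mg/ml BSA, 0.5% salmon testes DNA and 0.03% Triton X-100, and protein was detected with Alexa488 anti-GST antibody and a 488 nm scan. Binding intensity is the highest Masliner-normalised natural-log median intensity across replicate spots of either probe orientation.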

Sequence | gcPBM binding intensity (ln)
TATATTAACAAAATGGTGCAATAATTTCTATATTGT [GTGCAC_site9430] | 11.2 ± 0.54
TTCCTGTTAATTACAACACACAATTCTTATTTTATG [CACACA_site6507] | 7.98 ± 0.52
GTATTATTTTATGATGCATGTGTATTTCATATATGC [TGCATGCA_site660] | 7.74 ± 0.49
ATATATATTTTTAATTGTACAGAATTAAAAATATTG [XGTACX_site1967] | 7.64 ± 0.45
GTATTTCTTTAATATACACACACCAAAACAAAAAAA [CACACA_site579] | 8.13 ± 0.49
TTTCAAAAAAATAGCTATATTTATATTAATGCACGA [TGCATGCA_negctrl_site63] | 11.9 ± 0.45
CATATATATTTTATATGTACATATATATTTTATATA [XGTACX_site8665] | 7.59 ± 0.15
AATTAGCTATTTAAAAATATATAAAATTTATATATA [CACACA_negctrl_site390] | 7.47 ± 0.2
AAGGAAAAAACAAATACACACAAAAACGCATTATAA [CACACA_site3466] | 7.87 ± 0.71
AAAAAAAAAAGACACACACACACATACACATACATA [CACACA_site7362] | 7.96 ± 0.29
TATATGTATGTATGTACACACAAAAAATGGAATATA [CACACA_site3717] | 7.93 ± 0.35
TGATATAAAATTAAAGTGCAAAAAAAAAATAAAAAA | 10.06 ± 0.078
ATTGTGCACTTATATGCACACATTTTAGTTTTTTTT [CACACA_site2028] | 11.4 ± 0.69
TTAGTTTATTGGTACTGTACTTTTTTTTTCTCCATT [XGTACX_site8618] | 8.02 ± 0.33
CACGAACACAAACACAAACACACATCATATATATAT [CACACA_site1322] | 9.25 ± 0.16
CACATATATATGTGTGCATGTTGTATTATATATTTA [TGCATGCA_site632] | 8.69 ± 0.46
AATTAATAAGAAAGGTGTACAGAAAAAAAAAAATAT [XGTACX_site2106] | 8.46 ± 0.43
AAAAAAAAATATATTGCACACCTCTCAATAAAAAAA [CACACA_site172] | 10.3 ± 0.43
ATATTTTTTACTATTACACACAAGGGATTATTATTT [CACACA_site3915] | 7.99 ± 0.69
CAAGCACAGAAACACACACACACACCGACACAGACA [CACACA_site4359] | 8.11 ± 0.24
AAAAAGAACAGAAACACACAAATAAAATAAAATTGT [CACACA_site6921] | 7.72 ± 0.61
CTATTATAATATTTTACACACCATGTAAAATATATA [CACACA_site3206] | 7.75 ± 0.39
ATTAAAAAAAAAAGTATACACACTTCTTAATGTCAA [CACACA_site1244] | 7.39 ± 0.47
AATTGTGCATTATATTGTACACGTGTTGTATATATT [XGTACX_site975] | 11.1 ± 0.4
AATATAAGTTTATTAGTGCACAGATAAATATATATT [GTGCAC_site9784] | 11.4 ± 0.23

Sequence | gcPBM binding intensity (ln)
TAATTTTATATTAAAAGTACATAATAAAAACTATAA [XGTACX_site8779] | 7.79 ± 0.22
TATTTCACTTTTTGTCTGCACTAAAATTTTATGGTA | 9.46 ± 0.32
TAATTATTTTAAAAAGTGCATTAAAAGATATTAAAT [GTGCAC_site9694] | 11.4 ± 0.56
ACACGTTTATATAAAAAATTAAAATTTTTCTTATTT [CACACA_negctrl_site1523] | 7.95 ± 0.32
TAAGTATATATATTTACACACATTTGTTTTTTTTTA [CACACA_site3784] | 7.57 ± 0.6
TTTCACATATATATGGTGCATATTTTATGTGTAAAT [GTGCAC_site9937] | 9.95 ± 0.52
TAAAAAATAAAATACACACACATATATATATATATA [CACACA_site1323] | 9.33 ± 0.2
AAATATATATATAGTTGTACATATATCGTATATATT [XGTACX_site7867] | 7.57 ± 0.45
TTAATTATGGACAGGGTGCACATGAATAATAATACC | 11 ± 0.18
TTTTTTAAAATATGGACACACATATATATATATGTA [CACACA_site2784] | 7.67 ± 0.3
ATCCTCTTTACAATATGTACATAAATATATATTTAT [XGTACX_site8001] | 8.47 ± 0.43
TTTGTTCATATTATTGTGCACTTAAACGTAACAAAA [GTGCAC_site9505] | 11.3 ± 0.39
ATTATGTACAAAATGGTGCAATATTATACATATATA [GTGCAC_site9468] | 11.1 ± 0.49
TTTTTTTTTTTTGTAGTGCAAATTAAAAATATATGT | 10.6 ± 0.53
ATATATATATATATTGTGCACAAAAAAAAATAAGCA | 11.2 ± 0.15
AAGAAAATATAACAAAGTAAAAACATATTATATATA [TGCATGCA_negctrl_site248] | 7.34 ± 0.34
TTTCATTTAGCTTTTACACACTATATATCATTGATT [CACACA_site6158] | 7.89 ± 0.68
TTTTTATAAAATTTTATGAGCTCGGAAAAAATAAAC [GTGCAC_negctrl_site637] | 8.49 ± 0.48
ATAAAAAGAAATCCAATACACACCTTCAAAATGGGT [CACACA_site1622] | 7.71 ± 0.72
TTTGGAATATTAATTGTGCACTTAAAAAGTTAATTA | 11 ± 0.35
AAGGAGAAATATTGCACACGTGCAAAATGGTATGAG [CACACA_site259] | 11.1 ± 0.35
TGAATATTCATATGCACACAAATTAATATACATAAT [CACACA_site442] | 8.675 ± 0.021
TATATATATATTTTTTGTACATATTATATAATATAC [XGTACX_site5187] | 9.025 ± 0.064
TAATATAATATATAGGTGCAATATTAACAAAAATTT | 11 ± 0.44
ATATGAAACATGAAGGTGCATAATGTGTATATTTAT | 11.3 ± 0.69

Sequence | gcPBM binding intensity (ln)
AATAAATATAAAAATGCACACACACTAATAAAAAAA [CACACA_site8201] | 8.67 ± 0.52
TTTAATTTTCGGTGTGCACACAACTATGAGTTTTTA [CACACA_site3034] | 9.565 ± 0.035
ATACATTCAAAATATACACACATATATCTATAATAT [CACACA_site6576] | 7.69 ± 0.65
AGTTATAAACATATGTGTACTTATAAAAACATATAG [XGTACX_site3268] | 7.87 ± 0.47
TAATTAAAATTAAGAAGTACATTTTACTTTTAATGC [XGTACX_site5120] | 7.61 ± 0.63
AACCAATTATATTTACGTACGTACGGTTTTTTATAT [XGTACX_site1291] | 7.94 ± 0.48
AGTTTGCATATGGAAGTGCATTACCTTGAACATCAT | 11.2 ± 0.38
ATATAATATTAGTGCACACACAAAAATGTACTAAAC [CACACA_site632] | 11.3 ± 0.54
TAATAAAAAAAGTGCACACACATAATATTTATATAT [CACACA_site7548] | 9.7 ± 0.18
TTTCACCATATAAACGTGCACACTACAAAAATATAT [CACACA_site2547] | 11.1 ± 0.35
TATAAAAATGTGCACACACACACATATTTATATTTA [CACACA_site6826] | 9.365 ± 0.007
TTTTGTTATTTTTCAGTGCAATATGATAATAATATA | 10.5 ± 0.46
TTATAATTTTTGAGCACACACAAGCATATATATATA [CACACA_site1798] | 9.475 ± 0.049
AAGATAAAATTATGCACACATACGAATAATTTTAAA [CACACA_site1705] | 9.79 ± 0.39
TTCTTTGTAGTATATTAACACACAACTGTTTATAAT [CACACA_site9305] | 8.02 ± 0.59
TATATTTTTATGTGTGTGCACAAAATAACAAAATAT [GTGCAC_site9596] | 11.1 ± 0.35
TTATTTTTTTTTAGAGCACACATTTTTAATAAGGTA [CACACA_site2133] | 9.54 ± 0.2
TTTTCTTACACGAATTTTAAATTCAATATTAAACAT [CACACA_negctrl_site286] | 8.03 ± 0.44
TAAAATAAAAATATAGTGCACAGATTTTGATATTTT [GTGCAC_site9696] | 11.2 ± 0.23
AACTCATAGCGGTGTGCACACAAAAAATTAAAAAAA [CACACA_site3033] | 9.9 ± 0.2
TTTTTTAAAAGATAATATTTTATTAATGTATTCTCA [GTGCAC_negctrl_site598] | 7.2 ± 0.55
TTAAAGCACCCATGCACACACACAAGGGAAAAGAAA [CACACA_site4289] | 10.9 ± 0.92
AATAATAAAAAAAGTGCACACACATAATATATATAT [CACACA_site9100] | 9.95 ± 0.014
ACAAAAAAAAACGTGGTGCATTAATAATATTGTATA [GTGCAC_site9469] | 11.7 ± 0.3
ACTATATATATAAGTGCATGTTCATTATACCTAAAG [TGCATGCA_site696] | 8.93 ± 0.57

Sequence | gcPBM binding intensity (ln)
AATATATTTTTTTTTTGTACATATTGTAAAATAATA [XGTACX_site6805] | 7.83 ± 0.22
CCTACAATTCGTAATACACACACATATATATATATA [CACACA_site9251] | 9.29 ± 0.25
TTTCACTACACAAATACACACAAAAATATATGTGCA [CACACA_site2632] | 7.91 ± 0.54
CGTTGTAGGGAATGTAGTACAGTTATTATTTTATTA [XGTACX_site2429] | 7.88 ± 0.24
TGCAAAAAATTCCACACACACACACGCATATAAATA [CACACA_site6696] | 7.95 ± 0.38
CATTTTGTTTTAAAGTGTACATTATGTAATATAAAA [XGTACX_site647] | 7.84 ± 0.43
CCATTTGATAATAATGCACACCACATATATTTATAT [CACACA_site9002] | 11 ± 0.4
TGTTCTATTCTATTATTATTTACAAATTATAAATAA [GTGCAC_negctrl_site232] | 7.89 ± 0.37
TTTAGCACAAACAAAAAAAAAATAGAAAAAAATATA [CACACA_negctrl_site1772] | 7.59 ± 0.61
ATAAATAAAACAACAGTGCAATAAAATTAGTTGAGG | 10.9 ± 0.25
GTATATCATTTTGGGGTGCTTAAAAATAATGAATAC | 10.4 ± 0.46
TATAAAAATATTTCTACACACATTAATATATATATA [CACACA_site1150] | 8.97 ± 0.042
AGTTGCATACATTGAAGTACAGAACATTTATATATA [XGTACX_site240] | 7.86 ± 0.44
TTTTCTTGATTTTGTAGTACATTTTTACGATATTTT [XGTACX_site63] | 7.94 ± 0.55
ATCATCTTTATTCAAGTGCACTGAAAATTTTTTATA [GTGCAC_site9801] | 11.1 ± 0.32
GAACAAAATTTTATATGTACATAATATTTATATATA [XGTACX_site3667] | 8 ± 0.2
AAAAAAAAAAAAAAGGTGCATACTTTGAATTAATAT [GTGCAC_site9401] | 9.87 ± 0.17
AAATAAGAAAAAGCGCGTACACATAACATTTTTATA [XGTACX_site8807] | 7.82 ± 0.54
TTTTTTTTTCTTCTTTTCAAATTTAAGAAATTATAA [CACACA_negctrl_site18] | 7.55 ± 0.57
ATAAATTTTTAAACAGCACACATAAATATAATATAT [CACACA_site8691] | 8.28 ± 0.4
TTGTTCTTTTGAAAGGTGCAAAAGAAAAATAATTAA | 11.1 ± 0.54
ATCGTGTTAAATGTTGTGCACATATAAATTACAAAA [GTGCAC_site9822] | 10.605 ± 0.007
TAATATATATAACAAGTGCAAAAAAATATAGATATT [GTGCAC_site9625] | 9.38 ± 0.33
TTAATTAATTTTTCAGTGCAAATAAAAAATATTTAA | 10.4 ± 0.64
